Source: PubChem BioAssay (National Center for Advancing Translational Sciences (NCATS))
The sample as a whole holds a higher share of hits than the screen did.
Giardia FBPA inh – Giardia lamblia aldolase inhibition; A8B2U2; purified Giardia FBPA; Potency, µM (top dose mostly 59.6 µM), usual class: inhibitors; 290,000 tested, 0.71% active; AID 2451; further: nearly all actives have a fitted effect of over 55% in size
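40 nM FBPA preincubated 10 min at RT with compound (up to 57.5 uM final), then substrate plus GAPDH/TPI/NAD/arsenate coupling and diaphorase/resazurin added. Fluorescence read after 20 min at RT, 525/598 nm.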
Sm TGR inh – S. mansoni TGR enzyme inhibition; purified TGR, DTNB reduction, TNB absorbance 405 nm; 360,000 tested, 3% active; Q962Y6; Potency, µM (titrated, usually from 114 µM), most hits filed as inhibitors; AID 485364; further: nearly all actives have a fitted effect of over 60% in size
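Kinetic colorimetric format: TGR-catalysed, NADPH-driven DTNB reduction monitored via TNB absorbance. Enzyme dispensed at 20 nM; compound exposure 15 min at room temperature before reaction start.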
Shiga toxin inh – blocks Shiga toxin action in Vero cells. 290,000 tested, 9.2% active. AID 2315. Vero cells, Shiga toxin protein synthesis inhibition reporter. inhibition, % at 38.7 µM; in the data active means inhibition mostly above about 28%, no sharp cut-off; inactive means mostly below about 43%
Tb PYK inh – T. brucei pyruvate kinase inhibition; Potency, µM (doses to about 76.8 µM), hits mostly inhibitors; TbPYK enzyme, Kinase-Glo Plus ATP luminescence, 45 min; 410,000 tested, 0.12% active; Q57TT1; further: nearly all actives have a fitted effect of over 50% in size
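Assay buffer: 50 mM TEA pH 7.2, 100 mM KCl, 10 mM MgCl2, 0.05% BSA, 0.01% Tween-20. Pyruvate kinase from T. brucei plus substrate met compound, then ADP (130 uM final). Luminescence was read post 45 min RT.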
Cycloheximide cs – counter-screen hit for Shiga toxin inhibitors, cycloheximide. cell reporter, cycloheximide protein synthesis inhibition counterscreen. max response, %. 300,000 tested, 12% active; in the data active means max response mostly above about 13%, no sharp cut-off; inactive means mostly below about 14%; further: read at 38.3 µM for the half of the compounds with a filed dose
LmPK inhibitor – LmPK (Leishmania mexicana) enzyme inhibition; Potency, µM (doses to about 57.5 µM), usual class: inhibitors; AID 1721; Q27686; 290,000 tested, 0.37% active; purified LmPK, Kinase-Glo ATP luminescence, 1 h
Target sequence (Q27686 whole entry, looked up): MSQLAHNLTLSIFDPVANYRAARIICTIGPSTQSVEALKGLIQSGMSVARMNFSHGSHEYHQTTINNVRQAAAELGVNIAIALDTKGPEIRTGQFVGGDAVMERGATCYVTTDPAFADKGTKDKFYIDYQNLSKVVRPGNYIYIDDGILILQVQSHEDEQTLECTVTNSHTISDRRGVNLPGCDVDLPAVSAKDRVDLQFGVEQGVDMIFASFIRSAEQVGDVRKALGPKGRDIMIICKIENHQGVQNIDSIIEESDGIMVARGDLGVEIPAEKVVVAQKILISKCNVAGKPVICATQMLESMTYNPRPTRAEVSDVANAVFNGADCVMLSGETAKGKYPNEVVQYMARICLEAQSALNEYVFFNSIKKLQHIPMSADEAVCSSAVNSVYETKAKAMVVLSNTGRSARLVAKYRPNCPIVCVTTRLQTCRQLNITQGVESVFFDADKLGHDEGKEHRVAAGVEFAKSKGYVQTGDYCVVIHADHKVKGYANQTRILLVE
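Screened at intermediate enzyme activity to detect both inhibitors and activators: LmPK at 0.1 nM, with a 0.5 nM enzyme column as activation reference. PEP 0.5 mM, ADP 0.1 mM; ATP detected by luminescence after 1 h.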
Hits are given with their value; i = inactive; ? = inconclusive; nt = no result shown; [ ] = dose if it differs, or a comment. Unless noted, the call rests on the fitted dose curve; in most records, active means well fitted curve in the direction sought with a large enough effect; inconclusive means small, poorly fitted or top-dose-only effect, or another doubt; inactive means no such curve, though single readings can be large; an effect the other way counts as inactive or inconclusive.

SMILES	Giardia FBPA inh	Sm TGR inh	Shiga toxin inh	Tb PYK inh	Cycloheximide cs	LmPK inhibitor
Cc1ccc(C(CC(=O)c2ccc(Cl)cc2)C(=O)O)cc1 (stereo not given)	i	i	i	i	i	i
CC(C)c1cc(CNC(=O)CC2C(=O)NCCN2CC2CCCCC2)on1 (stereo not given)	i	50µM	i	i	i	i
CC1(C)CC(=O)C=C(NNC(=O)c2ccc(N)cc2)C1	i	i	i	i	i	i
COc1cccc(C(=O)Nc2nnc(-c3cccs3)o2)c1	i	i	i	i	32.5	i
C=CCn1c(-c2ccc(OC)cc2)nc2nc3ccccc3nc21	i	i	i	i	37	i
Cc1ccc(-c2noc(/C=C/c3ccccc3)n2)cc1	i	i	i	i	19.3	i
Cc1ccnc(NC(=O)c2ccc(Cl)c(NC(=O)c3ccccc3C)c2)c1	i	i	i	i	16	i
Cc1ccc(Nc2nc(COC(=O)COc3ccc(C=O)cc3)cs2)cc1	i	i	69	i	25	i
Nc1ncnc(Nc2ccc(F)c(Cl)c2)n1	i	i	56.6	i	18.6	i
O=C(COc1ccc(C(=O)NCCc2ccccc2)cc1)Nc1ccccc1	i	i	i	i	i	i
Cc1ccc(C(=O)Nc2cccc(C(=O)NCc3ccco3)c2)cc1	i	i	35	i	19	i
CCN(N=Nc1cccc([N+](=O)[O-])c1)c1cccc([N+](=O)[O-])c1	i	i	i	i	i	i
Cc1cc(C)nc(NC(=O)c2ccc3c(c2)OCO3)c1	i	i	85.2	nt	46.3	i
C=C(C)Cn1c2ccc(NC(=O)NCCc3ccccc3)cc2c(=O)n1C	nt	nt	nt	i	nt	nt
C#CCSc1nnc(-c2sc(-c3ccccc3)nc2C)n1C	i	i	i	i	17.9	i
Cc1csc(NC(=O)c2cn3ccccc3n2)n1	?	i	i	?	i	14µM
CCc1cccc(NC(=O)c2cc3c(=O)n(Cc4ccc(OC)cc4)ccc3nc2C)c1	nt	i	nt	i	nt	nt
O=C(CSC1=NNC(c2ccccn2)S1)Nc1cccc(Cl)c1 (stereo not given)	i	i	62	i	40	i
O=C(COc1ccc2c(c1)CCC2)Nc1ccccn1	nt	i	nt	?	nt	nt
O=C(Cc1ccccc1)c1ccccn1	nt	nt	nt	i	nt	nt
COc1ccc(-c2cn3nc(N4CCC(C(=O)Nc5cc(Cl)ccc5C)CC4)sc3n2)cc1	nt	i	nt	i[15.4 µM]	nt	nt
CCNC(=O)/C(=C/c1ccco1)NC(=O)/C=C/c1ccccc1	i	40µM	i	i	i	i
CCOC(=O)CC(NC(=O)Cn1nnc(-c2ccc(C(F)(F)F)cc2)n1)c1ccccc1Cl (stereo not given)	nt	i	nt	i	nt	nt
CCc1cccc(C)c1NC(=O)Nc1ccc2c(c1)OCO2	i	i	i	i	i	i
COCCN(C(=O)c1ccco1)c1nnc(-c2ccc(OC)c(OC)c2)s1	i	i	i	i	i	i
SMILES	Giardia FBPA inh	Sm TGR inh	Shiga toxin inh	Tb PYK inh	Cycloheximide cs	LmPK inhibitor
COc1ccccc1/C=N/n1nnnc1N	i	i	i	i	i	i
Cc1ccc(C(=O)Nc2scc(-c3ccccc3)c2C(=O)O)o1	i	i	i	i	14	i
O=C(Cn1cc(C(=O)c2ccccc2)c2ccccc21)NCc1ccco1	i	i	i	i	78	i
CCOC(=O)N1CCN(c2c(Nc3ccc4c(c3)OCCO4)c(=O)c2=O)CC1	?	?	64	i	53	i
CCc1cc(C(=O)Nc2ccc(C)cc2Br)cs1	i	i	71	i	57	i
O=C(N=C1c2ccccc2CN1c1ccccc1)c1cccc([N+](=O)[O-])c1	i	i	i	i	18	i
c1ccc2c(c1)CC(N1CCN(c3cccc4c3OCCO4)CC1)C2	i	nt	i	nt	i	nt
COc1ccc(-c2[nH]ncc2/C=N\NC(=O)c2ccc(C(C)(C)C)cc2)cc1OC	i	i	76	i	21	i
COc1ccc(S(=O)(=O)c2cn(C)c3ccc(C)cc3c2=O)cc1	nt	i	nt	i	nt	nt
O=C(NCCCO)C(=O)NCC(c1ccc2c(c1)OCO2)N1CCOCC1 (stereo not given)	nt	i	nt	i	nt	nt
Cc1cccc(CNC(=O)c2ccc(NC(=O)C3=CSCCO3)cc2)c1	i	i	i	i	40	i
CC(=O)OCC1=C[C@H]2[C@@H]3C(C)(C)[C@]3(OC(=O)Cc3ccccc3)C[C@@H](C)[C@]2(O)[C@@H]2C=C(C)C(=O)[C@@]2(O)C1	i	nt	i	nt	i	nt
CC(C)(C)C1CCc2c(sc(NC(=O)c3cc4ccccc4c(=O)o3)c2C(N)=O)C1 (stereo not given)	nt	i	nt	i	nt	nt
COc1cc(OC)c(-c2nc3ccccc3s2)cc1OC	i	i	33	i	24	i
CN1CCN(CC(=O)Nc2nc3ccccc3s2)CC1	?	i	i	i	18	i
Cc1nn(CC(=O)OCC(=O)Nc2ccccc2[N+](=O)[O-])c(C)c1[N+](=O)[O-]	i	i	i	i	i	i
CC1(C)OC(=O)C(=NNc2ccccc2[N+](=O)[O-])C(=O)O1	i	i	i	i	i	i
O=C1c2ccccc2C(Nc2ccc(F)c(Cl)c2)N1Cc1ccco1 (stereo not given)	i	13µM	i	i	i	i
Cc1cc(-c2ccc(C)c(S(=O)(=O)NC(c3cccs3)C(C)C)c2)on1 (stereo not given)	nt	i	nt	i	nt	nt
O=C(COCc1cc(-c2cccs2)on1)NCc1cccc(Cl)c1	nt	i	nt	i	nt	nt
CC(=O)Nc1cccc(-c2nc3ccc(NC(C)=O)cc3[nH]2)c1	i	i	i	i	i	i
Cc1cc(CNC(=O)CCc2nnc(CCCCc3ccccc3)o2)nn1C	i	i	i	i	i	i
NS(=O)(=O)c1ccc2nc(NC(=O)Nc3ccc(F)cc3)sc2c1	i	i	53.9	i	46.3	i
Cc1nc(-c2cccc(Cl)c2)n[nH]1	i	i	104	i	23	i
CCOC(=O)c1cc(-c2ccc(OC)cc2)n(CCC(=O)NCCc2ccc(OCC)c(OCC)c2)c1C	nt	i	nt	i	nt	nt
SMILES	Giardia FBPA inh	Sm TGR inh	Shiga toxin inh	Tb PYK inh	Cycloheximide cs	LmPK inhibitor
Cc1ccccc1Cn1cc(S(=O)(=O)c2ccc(Cl)cc2)c(=O)c2cc3c(cc21)OCO3	nt	i	nt	i	nt	nt
Brc1ccccc1-c1nnc(CSc2nnnn2-c2ccccc2)o1	i	i	54	i	29	i
COc1cccc(-c2nnn(CCc3nn[nH]n3)n2)c1	i	i	i	i	i	i
Cc1c(NC(=O)NC2CCCCC2)cccc1[N+](=O)[O-]	i	i	i	i	i	i
Cc1ccc2occ(CC(=O)Nc3ccc(Cl)c(C(F)(F)F)c3)c2c1	nt	i	nt	i	nt	nt
CC(=O)OCC(CO)OC(C)=O (stereo not drawn) (tested in a mixture with another compound)	i	nt	i	nt	i	nt
CN(CC(=O)O/N=C(\N)c1ccccn1)S(=O)(=O)c1ccccc1	i	i	44	i	i	i
COc1ccc(S(=O)(=O)/N=C2/NC(=O)/C(=C\c3ccco3)S2)cc1	i	45µM	i	i	i	i
O=[N+]([O-])c1ccc(N2CCN(c3ccccc3O)CC2)c(Cl)c1	?	i	133	i	48	i
CCCCCCCC#Cc1ccccc1/C=N/S(=O)c1ccc(C)cc1 (stereo not given)	i[12.9 µM]	?	i	20µM	i	i
